# In PubChem BioAssay AID1508600 (Functional Genomics Laboratory (NCATS/FGL), 2020):
# The whole screen tested about 53,000 sequences, of which about 3,700 (7%) were called active. This is one part of a sample in which actives are shown more often than they occur. A number with no mark means an inactive call.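 Rule for the calls: active = gene knockdowns whose robust z-score for IL-1 alpha signal is at least 2 or at most -2, so actives lie on both sides; inactive = the rest.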
# Experiment: Components of the Cytosolic LPS Sensing Pathway: Gene Identification via Genome-wide siRNA Screen;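 note: robust z of the log signal after scaling to non-targeting control siRNA wells of the plate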
# Details: RAW264.7 macrophages, IL-1a HTRF, actives lie on both sides, screened at 100 nM (by protocol), cells primed 5 h with Pam3CSK4 first
# Outline: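 RAW264.7 mouse macrophages reverse-transfected with single siRNAs (100 nM final) for 48h, primed with Pam3CSK4 for 5 hours, then transfected with LipidA for 24 hour. Supernatant IL-1a read by HTRF; values normalized to negative-control median, log-transformed robust z-scores.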
row,Sequence,z-score
1,GGCUGAAGUUCAUGAUGGCTT against Cd209d,1.7
2,CAGCUUGUGCUCGAGUAAATT against Gm3579,-1.14
3,GGGUCCUUUUUAGCUGUAGTT against Vdac1,3.83 (active)
4,CGCUGCAUUAAAGACUAAATT against Kcnj10,0.414
5,GCAUCGAUCUUGAGUUAGATT against Hebp1,0.579
6,CCAUCAAUUGGAAAUCUUUTT against Tnn,-1.01
7,GGCACCUACAUCCUUAUUGTT against Ptprn,-0.16
8,UGGUUGUAUUAUUCUGUUGTT against Defb38,0.188
9,CCAAUAGUUGUGGACAUGATT against Crisp1,1.82
10,GGCCAGAUGACCUUGUCAUTT against Sult1e1,-1.23
11,AACAUGUCCAACCUAGGCATT against Lefty1,-1.44
12,GGUCCUAUGGAUUAAUGCUTT against Ccn4,3.46 (active)
13,GGAAUUAAAAGAGCUGGGCTT against Selenon,0.697
14,GCCAGAGAUUCCUCAACGATT against Rpp21,-2.48 (active)
15,GGCCUUUACACGUGAGUCUTT against Zfp420,-0.864
16,GGAACUGUGUGACUACUUUTT against Necab2,0.18
17,GGAGUGUUUUGCAGUUUUATT against Dcstamp,4.39 (active)
18,GCAUCGUGUGCAAGAUCCUTT against Atp4b,2.74 (active)
19,GGAUGCUAUAAAGAAUGCCTT against Prpf39,-1.19
20,CCACCUAAUUUAUUGCUGUTT against Mafk,0.745
21,GGGACCUUUUCAGGACCUUTT against Ucp2,-0.954
22,CGAACAGAAACAGUUAUUATT against Gbp2,1.01

row,Sequence,z-score
1,GGAUACAAGCCUUUUAACCTT against Sri,-0.0625
2,GGGAGGAAGUGGAAGUUCUTT against Tsc22d1,0.488
3,CCGCUUUCGGCAAGUAUGGTT against Rbmxl2,1.64
4,GGCCGUGAUGCUAGAGAACTT against Zfp661,0.131
5,GGGUUAGCAACUUCAAAUATT against Zmynd19,0.996
6,GGAAGGAGAACAUUCCUUUTT against Ces1d,-0.198
7,GCCUUCUUGAACUGAAAGATT against Spc24,-2.04 (active)
8,CCUCUGCGCAAUUUAGAGATT against Npb,1.1
9,GCCUAACAAUAGUGGAAUUTT against Ms4a13,2.76 (active)
10,GGACCUGACCUACUCGUGUTT against Rxrb,-0.216
11,GGCAGAUGGUAUCAGCUGUTT against Cd248,-1.11
12,GGCUGAUUAGAAUACCUCCTT against Adra2b,0.352
13,GCACCUGGUGAAUUUUACCTT against Tmem106c,-0.85
14,GGACACUUCCAAACUGACCTT against Tiparp,-1.43
15,GCCACACCAAUAGAAGUGUTT against Csnk1g3,-2.42 (active)
16,CCAGUACUCGUUUCACUUATT against Mrpl15,0.374
17,GGAAGGUGUUCGUAGAGAATT against Mad2l1,0.0941
18,GGUCGAACUUCUGUGCCAUTT against Slc39a8,2.39 (active)
19,GCCAUUCUAGGAACUCUGATT against Thrap3,-1.3
20,GGAUGUCACAUGACAGUUUTT against Tmprss4,0.563
21,GCAUCGACAACCUCUCUAGTT against Hba-x,3.15 (active)
22,GGUGCUGCUAUUCCUGCACTT against Gpam,-2.03 (active)

row,Sequence,z-score
1,GGUGUCCAUGCUAGCUGUATT against Best2,2.97 (active)
2,GGAUCCUGUUAAGAUUAUCTT against Phykpl,-0.0411
3,GGCACCCUCAAGAAAGCGUTT against Nol6,-1.34
4,CGUACAAAGGUAGUAUACCTT against Pi4k2a,1.1
5,GAGCUGGGAGGUUUCACAGTT against Tspo,-1.42
6,CCACAAAACUAAGACACCUTT against P2ry6,0.587
7,GGUUAAUCUGAGAAUUCUATT against Kcnk1,0.717
8,GCACUGAUGUAAGGUAACCTT against Prdm4,2.48 (active)
9,CCUGUAAGAACCUUGCCUATT against Sytl3,0.733
10,CGGCAGUCGUGAGACAUAUTT against Camk1d,-1.01
11,GGCAAAAAUGAGAAAGAGATT against Hebp2,-0.643
12,UCUGCUCAACAUCGUCAAUTT against Sstr3,0.719
13,GGCCUCUCAAAAUCUUCCUTT against Galnt11,-1.46
14,GCUCCUAUUACUGAAUUUATT against Olfr749,-0.445
15,AAACUUGGCGUAUCAGGAATT against Gm3696,-1.45
16,GGAUGCAGAGAAGAAUCUGTT against Psmd6,-2.65 (active)
17,GUCUGAACUUCUUAGCAUCTT against Uchl4,0.788
18,GGUCAUCAGCUUGUAACCATT against Mmadhc,-1.37
19,CGAAACCUCUAAGAAGAUATT against Pole,-0.264
20,GCUGUUUAUCUAGCUGUUATT against Mmp8,0.782
21,GGAAUAUUACCAGUCGGAATT against Marveld3,0.469
22,GGAAUUUGUGACCAACUAUTT against Rbm4b,1.07

row,Sequence,z-score
1,GGAGGAUGGAGUCAUAUAUTT against Gm773,-0.41
2,GGAUGACGUAAUUGACGGCTT against Cyp19a1,0.0212
3,GGGAGGAGAAAAAUAUUCUTT against Olfr1094,-1.5
4,GCGAUAUCUCAACUUCCCGTT against Fchsd1,0.541
5,CCGUAUUUGGACUGAGCAATT against Chic2,0.63
6,GGAAGAACAUUGUUACCUGTT against Svep1,1.1
7,GGAAUUUUCUGGAAAUCCATT against Tctn2,-0.111
8,GCCCUAGGAGGAACUGAGUTT against Olfr458,-2.54 (active)
9,GGUCUGCUUUGUCUUGGUGTT against Olfr829,0.126
10,UUGGCUGCAUUAUCAUGAGTT against Olfr311,-0.419
11,GGGAAGUUAUAAUGGAAGUTT against Rps15a,2.46 (active)
12,GGAAUUCCACCUAAAAUUGTT against Ttn,1.32
13,GGAAGUGGCGAGGUUCUAUTT against Folr1,0.782
14,CGCCUUCCUUCAACACGCATT against 1700049L16Rik,-1.12
15,GGGUCUCAGCAGUGCAAACTT against Txnip,-0.486
16,GGCAGUGAGAGUCACAAGATT against Cdipt,-1.74
17,GGAUUGGAUAUUGAGAAGGTT against Rexo2,-1.72
18,GGUGUCAAGAAGAAUGUCCTT against Megf11,3.2 (active)
19,GGAGAGCAUGUGACCAAAATT against Safb2,0.758
20,GGUGAAGCCAGUUUCUUUATT against Traf3ip2,0.107
21,GGCUGCUUUCUGAUGGUCATT against Marchf3,0.595
22,GCUCGCUAAAGUGAUUAAATT against Gm5533,0.867

row,Sequence,z-score
1,CCGGCUAAAUCACCGUGCUTT against Clpb,-0.647
2,GGAGUCAAAAAAAAUGCAATT against Ribc1,1.17
3,CGACCCUACAGAGGACAUUTT against Pik3r6,0.135
4,GGCUUUGGCAUGAUUGGCCTT against Tmem214,-2.72 (active)
5,GGUUUCUGUCCAGAUAAAATT against Ykt6,-0.535
6,GGAAGUAGCCCAGAAGUGUTT against Rad51d,-0.337
7,GGAGAGAUGGUAUUGUUGGTT against Olfr1298,-0.0094
8,CGGAGUUGAGCCAGAAAAATT against Fbxo31,-0.777
9,GAGUGGUUUCUAAUUCGUATT against A830031A19Rik,2.56 (active)
10,GGAUGGACAUCCAAGCAGGTT against Fabp9,-1.97
11,CCAACUCUAAUAAUAACAGTT against Slc22a26,3.31 (active)
12,CGAACUGGUAGAAGUUAUUTT against Csgalnact2,2.07 (active)
13,GGUCACUGUAAAAUGAACCTT against Odf2,1.48
14,GGAAAAGGUUAAGAAAGCATT against Krr1,-2.53 (active)
15,CCAUCUCAUUCCUUACCAGTT against Gm4736,-1.79
16,GGUUGGCUUCAAAAAUAUGTT against Psmb1,-1.04
17,GCCAAGGACUCAGUGAAUGTT against Iqsec2,-1.19
18,CCACCCUGAUUUAAGAAGGTT against Ndufs3,2.53 (active)
19,CCGAGCAGGAUUGCAUAUATT against Cspg5,1.41
